In all, about 220,000 compounds went through this assay and about 910 (0.41%) were called active.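 The calls were made as follows: active = primary inhibition above the hit cutoff, then over 50% inhibition at one or more dose response concentrations (cut at about 23% in these data, passing the limit was not always enough); inconclusive = conflicting primary data, or primary hits not chosen for dose response; inactive = low primary inhibition, or under 50% at every dose.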 The list comes from a sample in which actives are over-represented; it also holds similar structures and randomly drawn compounds. Entries with a potency or affinity are not part of this list.
Target: Aminopeptidase N (Plasmodium falciparum (isolate 3D7)) (UniProt O96935)
Experiment: malaria alanyl aminopeptidase activity blockers – biochemical, fluorogenic H-Leu-NHMec substrate, 1536-well (AID 1445);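 also: plate controls were DMSO full reaction for no effect and no enzyme background for full effect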
Settings: recombinant M1AAP, H-Leu-NHMec fluorogenic kinetic assay; at 30 µM, hits give high values unless noted

Chain of Aminopeptidase N (Plasmodium falciparum (isolate 3D7)) (O96935 whole entry, looked up): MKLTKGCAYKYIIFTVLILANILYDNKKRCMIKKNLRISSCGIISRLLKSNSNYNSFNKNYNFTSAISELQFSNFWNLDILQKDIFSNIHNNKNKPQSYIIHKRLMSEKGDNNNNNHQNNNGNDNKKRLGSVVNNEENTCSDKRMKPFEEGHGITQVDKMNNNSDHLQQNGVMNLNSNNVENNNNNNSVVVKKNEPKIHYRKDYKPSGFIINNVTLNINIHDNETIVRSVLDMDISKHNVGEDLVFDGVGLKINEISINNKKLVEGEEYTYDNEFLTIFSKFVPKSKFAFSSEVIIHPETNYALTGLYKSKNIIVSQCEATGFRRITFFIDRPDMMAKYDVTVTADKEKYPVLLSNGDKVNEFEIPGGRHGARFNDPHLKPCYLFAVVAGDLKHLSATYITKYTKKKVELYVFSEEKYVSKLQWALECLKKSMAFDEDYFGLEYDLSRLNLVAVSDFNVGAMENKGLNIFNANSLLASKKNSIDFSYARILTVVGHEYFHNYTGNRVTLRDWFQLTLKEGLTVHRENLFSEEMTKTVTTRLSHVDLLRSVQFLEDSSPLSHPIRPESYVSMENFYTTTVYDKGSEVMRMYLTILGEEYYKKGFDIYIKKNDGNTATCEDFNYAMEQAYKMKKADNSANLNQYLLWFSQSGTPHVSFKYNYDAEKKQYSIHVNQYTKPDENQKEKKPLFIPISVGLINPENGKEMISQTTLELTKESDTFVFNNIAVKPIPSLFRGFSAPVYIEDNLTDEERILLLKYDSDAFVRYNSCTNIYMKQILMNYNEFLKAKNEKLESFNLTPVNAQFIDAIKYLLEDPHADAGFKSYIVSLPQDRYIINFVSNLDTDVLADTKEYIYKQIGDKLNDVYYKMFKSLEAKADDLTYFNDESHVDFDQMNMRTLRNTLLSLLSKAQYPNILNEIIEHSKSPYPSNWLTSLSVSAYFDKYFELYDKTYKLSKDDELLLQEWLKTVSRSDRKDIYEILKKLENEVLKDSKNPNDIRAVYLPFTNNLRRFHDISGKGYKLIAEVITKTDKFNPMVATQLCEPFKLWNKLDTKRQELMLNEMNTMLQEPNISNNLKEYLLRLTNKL

Compound	inhibition
Cn1c(SCC(=O)N2CCOCC2)nnc1-c1ccc(NC(=O)c2ccccc2F)cc1	3.9% (inactive)
O=C(CO/N=C/c1c(Cl)cccc1Cl)NNC(=O)c1cccc(Cl)c1	0.37% (inactive)
CCOC(=O)c1cc(-c2cccc([N+](=O)[O-])c2)on1	7.98% (inactive)
Cn1cccc1/C=C1\SC(=S)N(NC(=O)c2ccccc2Cl)C1=O	17.9% (inactive)
CC1=NN(c2nc(-c3ccc(C)cc3)cs2)C(=O)C1N=Nc1cccc(O)c1 (stereo not given)	6.79% (inactive)
Cc1c(Cl)cccc1N1C(=O)CC(NNC(=O)c2cccnc2)C1=O (stereo not given)	8.09% (inactive)
CC(=O)c1sc(-c2ccccc2)cc1NS(=O)(=O)c1ccccc1	-0.36% (inactive)
O=S(=O)(Nc1cccnc1)c1ccc(Cl)cc1	1.51% (inactive)
CC(C)Sc1nc2c(c(=O)n1C)SC(C)C2 (stereo not given)	11.9% (inactive)
CCOC(=O)Cc1nnc(NC(=O)C(CC)Sc2nnc3c4ccccc4n(C)c3n2)s1 (stereo not given)	23.4% (active)
CC(C)C(=O)N(c1ccc2oc(=O)sc2c1)S(=O)(=O)c1cccs1	6.95% (inactive)
Cc1cccc(-n2cc(CN(C)Cc3nccn3C)c(-c3cccc(F)c3)n2)c1	4.73% (inactive)
CC(/C=N/NC(=O)CNc1n[nH]c(=O)[nH]c1=O)c1ccccc1 (stereo not given)	3.79% (inactive)
Cc1ccc(S(=O)(=O)NN=C2CCN(Cc3ccccc3)CC2)cc1	4.22% (inactive)
COc1ccc(-c2nnc(SCC(=O)Nc3ccccc3)n2C)cc1	0.31% (inactive)
O=C(COC(=O)Cc1ccc(F)cc1)NCc1ccco1	4.03% (inactive)
Cc1[nH]n(-c2ccccc2)c(=O)c1N=Nc1ccccc1	4.86% (inactive)
CC(C)CC1C(C#N)=C(N)Oc2n[nH]c(-c3cccs3)c21 (stereo not given)	-0.26% (inactive)
FC(F)C(F)(F)C1=CC(c2cccs2)=NCCN1	6.95% (inactive)
COc1c(O)cc2oc(-c3ccc(O)cc3)cc(=O)c2c1O	17.2% (inactive)
Cc1ccc(C(C(=O)NCc2ccco2)N(Cc2ccco2)C(=O)CNC(=O)c2ccco2)cc1 (stereo not given)	19.3% (inactive)
O=C(O)CSc1nc(-c2ccccc2)nc2c1oc1ccccc12	8.15% (inactive)
Cc1cnc(C(=O)Nc2nc(-c3ccccc3)cs2)cn1	7.19% (inactive)
CC1(C)CC(=O)C(C=Nc2ccccc2)=C(O)C1	2.69% (inactive)
CCC1=NN2C(=N)/C(=C\c3cccn3-c3ccc(Br)cc3)C(=O)N=C2S1	4.13% (inactive)

Compound	inhibition
O=c1c(-c2ccc3c(c2)OCCO3)coc2cc(O)cc(O)c12	13.2% (inactive)
COC(=O)c1ccc(CSc2nc3c(c(=O)n2-c2ccccc2)SCC3)o1	5.07% (inactive)
CC(=O)N1CCN(c2ccc(Oc3nnnn3-c3ccccc3)cc2)CC1	2.19% (inactive)
N=C1/C(=C\c2coc3ccccc3c2=O)C(=O)N=C2SC=CN12	52.2% (inactive)
CC1CC(=O)Nc2ccccc2N1S(=O)(=O)c1ccc(Br)cc1 (stereo not given)	-1.92% (inactive)
Cc1nn(C(=O)c2cccnc2)c(C)c1Sc1ccccc1	6.53% (inactive)
O=C(Nn1c(Cc2cccs2)nc2ccccc2c1=O)c1ccc(F)c(F)c1	8.58% (inactive)
COc1cc(/C=N/NC(=O)Cc2c[nH]c3ccccc23)cc(OC)c1OC	8.03% (inactive)
CCCS(=O)(=O)NCc1ccc2c(c1)cc(C)n2C	7.58% (inactive)
O=C(NN1C(=O)c2ccccc2NC1c1ccco1)c1ccc([N+](=O)[O-])cc1 (stereo not given)	8.9% (inactive)
COc1ccc(C(=O)C2CCCN(C(=O)c3cc(C(C)C)no3)C2)cc1F (stereo not given)	0.4% (inactive)
O=C(O)COc1c(-c2ccco2)oc2ccccc2c1=O	9.28% (inactive)
Cc1cccc(N(Cc2cc3ccccc3[nH]c2=O)C(=O)c2cccs2)c1	0.39% (inactive)
N#C/C(=C(/O)c1cccs1)c1nc2ccccc2[nH]1	1.8% (inactive)
CCN1C(=O)/C(=C2\SC(=S)N(CCCOC)C2=O)c2ccccc21	0.63% (inactive)
CN(C)S(=O)(=O)c1ccc(C(=O)N2CCN=C2SCc2cccnc2)cc1	-3.94% (inactive)
N=C1/C(=C/c2coc3ccccc3c2=O)C(=O)N=C2SC(c3ccco3)=NN12	18.6% (inactive)
CCOc1ccccc1OCC(=O)Nc1nnc(C)s1	0.54% (inactive)
Cc1ccccc1CS(=O)(=O)c1cn(CC(=O)N2CCC(C)CC2)c2ccccc12	9.75% (inactive)
COc1cc(/C=C2\SC(=S)N(Nc3ccccc3)C2=O)cc(OC)c1OC	0.45% (inactive)
O=C(CSc1nc2ccccc2s1)NCCOc1ccc(Cl)cc1	-0.05% (inactive)
Cc1ccc2oc(=O)n(Cc3ccccc3OC(C)C)c2c1	1.91% (inactive)
Cc1ccc(-c2cc(NC(=O)CSc3n[nH]c(N)n3)n(-c3ccccc3)n2)cc1	3.01% (inactive)
Cc1cccc(NC(=S)NC(NC(=O)c2ccco2)C(Cl)(Cl)Cl)c1 (stereo not given)	18.2% (inactive)
CC1(C)COC(c2coc3ccccc3c2=O)OC1	2.08% (inactive)

Compound	inhibition
Cc1cnc(C(=O)Nc2ccccc2F)cn1	0.48% (inactive)
COc1ccccc1N1CCN(c2nc3ccccc3nc2C(C#N)C(=O)OC(C)C)CC1 (stereo not given)	1.03% (inactive)
O=C(Nc1nccs1)c1csc2c1CCCC2	8.61% (inactive)
O=C1c2ccccc2C(=O)N1n1c(=O)[nH]c2ccccc2c1=O	2.13% (inactive)
Cc1noc(NS(=O)(=O)c2ccc(NC(=O)CSc3n[nH]c(-c4ccccc4)n3)cc2)c1C	19.9% (inactive)
O=C1C2CC=C(Cl)CC2C(=O)N1CCN1CCOCC1 (stereo not given)	2.4% (inactive)
N#Cc1cc2c(nc1SCc1ccccc1)CCC2	-3.56% (inactive)
C/C=C/c1ccc(OCCOc2ccc(C=O)cc2)c(OC)c1	9.05% (inactive)
O=C1/C(=C/c2cccs2)SC(=S)N1c1ccccc1	5.36% (inactive)
Cc1ccc(C)c(-n2c(SCC(=O)NC(C(=O)O)C(C)C)nnc2-c2cccc(Cl)c2)c1 (stereo not given)	0.37% (inactive)
CCN(CC)CCN(C(=O)c1ccc(S(=O)(=O)N2CCCCC2)cc1)c1nc2cc3c(cc2s1)OCO3	-2.92% (inactive)
CCOC(=O)c1[nH]cnc1C(=O)Nc1ccc(C)cc1	2.53% (inactive)
Cc1cc(NC(=O)CN2C(=O)NC(C)(c3ccc(OC(F)F)cc3)C2=O)no1 (stereo not given)	7.82% (inactive)
CN1CCc2c(OCc3ccc(F)cc3)cccc2C1=O	3.15% (inactive)
Cn1c(SCC(=O)Nc2ccc3c(c2)oc2ccccc23)nnc1-c1ccccc1	25.6% (active)
CCCCOc1ccc(CC(=O)NCC(=O)O)cc1	3.76% (inactive)
Cc1cc(NC(=O)CSc2nnc(-c3ccncc3)n2-c2ccccc2)no1	10.6% (inactive)
COc1ccccc1-c1ccc(SCC(=O)NCCc2ccccc2)nn1	10.8% (inactive)
CCn1c(CCNC(=O)c2cccs2)nnc1SCC(=O)Nc1ccc(Cl)cc1	2.16% (inactive)
CC(C)N(Cc1nc(-c2ccccc2)no1)C(=O)C(Cl)(Cl)Cl	1.11% (inactive)
CC1CCCC(C)N1NC(=O)c1cccc(S(=O)(=O)N2CCc3ccccc32)c1 (stereo not given)	1.3% (inactive)
CCOP(=O)(OCC)c1nc(Cc2ccccc2)oc1NCc1ccccc1	1.14% (inactive)
Cc1[nH]n(-c2cccc(Cl)c2)c(=O)c1-c1ccccc1	13.4% (inactive)
O=C(c1ccc(COCC(F)(F)F)o1)N1CCCCCC1	-0.95% (inactive)
Cc1ccc(-c2csc3ncnc(SCC(=O)O)c23)cc1	-4.79% (inactive)

Compound	inhibition
Cc1ccccc1OCC(=O)NNC(=O)Nc1ccccc1	11.5% (inactive)
Cc1cccc(N(CC(=O)NC2CCCC2)C(=O)CS(=O)CC(=O)Nc2ccc3c(c2)OCO3)c1 (stereo not given)	1.66% (inactive)
Cc1ccc(C)c2[nH]c(=O)c(CN(Cc3ccco3)S(=O)(=O)c3ccc4c(c3)OCCO4)cc12	11.6% (inactive)
COc1ccc2cc3cc(C(=O)NC(C)C)oc3nc2c1	13.4% (inactive)
Cc1ccc(C(=O)CC2(O)C(=O)Nc3ccccc32)s1 (stereo not given)	-3.92% (inactive)
Cc1sc(NC(=O)CSc2nnc(-c3ccccc3)o2)c(C#N)c1C	25% (active)
COc1cccc(C2c3c(-c4ccccc4)n[nH]c3C(=O)N2c2ccc(C(=O)O)cc2)c1 (stereo not given)	8% (inactive)
Cc1ccc(C)c(N2CCN(C(=O)c3ccc(CSc4nc5ccncc5[nH]4)cc3)CC2)c1	-6.94% (inactive)
COc1ccc(NC(=O)c2ccccc2F)cc1Cl	5.75% (inactive)
Cc1ccc(C)c2[nH]c(=O)c(C(c3nnnn3Cc3ccco3)N3CCc4ccccc4C3)cc12 (stereo not given)	24.6% (active)
CCCc1cc(=O)[nH]c(Nc2cc(OC)ccc2OC)n1	-0.31% (inactive)
Cc1cc(OCc2nn[nH]n2)c2c(C)c(CC(=O)O)c(=O)oc2c1	0.25% (inactive)
O=S(=O)(Nc1ccc(-c2nc3cccnc3s2)cc1)c1ccc(Cl)s1	13.1% (inactive)
COc1ccc(NC(=O)C2C(=O)N(C)C3(C)CC2c2ccccc2O3)cc1 (stereo not given)	9.89% (inactive)
CCCCC(=O)NC(NC(=O)CCCC)c1ccc(OCC(C)C)c(OC)c1	4.4% (inactive)
O=C(COc1ccccc1[N+](=O)[O-])Nc1ccc(Br)cc1	-3.79% (inactive)
O=C1C(C2=NC(C(=O)O)C3C(=O)N(c4ccc(Cl)cc4)C(=O)C23)=C(O)c2ccccc21 (stereo not given)	25.7% (active)
COC(=O)c1ccccc1NC(=O)CNC(=O)c1ccco1	7.08% (inactive)
CCN1C(=O)/C(=C2\SC(=S)N(CC3CCCO3)C2=O)c2ccccc21 (stereo not given)	2.68% (inactive)
Cc1cccc(C)c1NC(=O)C1C2C=CC(C2)C1C(=O)NCc1ccccn1 (stereo not given)	15.1% (inactive)
COc1ccc(-c2nc(C#N)c(NCCCN3CCOCC3)o2)cc1	27.7% (active)
CCOP(=O)(OCC)C(Nc1ccccc1)c1ccco1 (stereo not given)	0.74% (inactive)
C=CCNC(=O)/C(C#N)=C\c1cc(Cl)c(O)c(OCC)c1	1.82% (inactive)
O=C(COc1ccccc1)Nc1ccc([N+](=O)[O-])cc1	3.2% (inactive)
C=CCN(C(=O)Cn1c(C(=O)OC)cc2oc(C)cc21)c1ccccc1	0.64% (inactive)
